Read-out in assay [1]: Pyruvate Dehydrogenase Kinase 4 (PDK4), PDK4 (gene 5166)
Description: LTEA_HepaRG_PDK4: Life Technologies and Expression Analysis (LTEA) Assay for Pyruvate Dehydrogenase Kinase 4 (PDK4) using HepaRG (AID 2283525). Conditions: mRNA level, 48 h; actives raise or lower the signal. A digest of the protocol: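 HepaRG cells plated 48 h, then switched to serum-free induction medium and exposed in duplicate for 48 h to 8 half-log concentrations from 100 uM in 0.5% DMSO. PDK4 mRNA measured by qRT-PCR, normalized to ACTB, GAPDH and POLR2A; bidirectional fit versus DMSO.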

Read-out in assay [2]: NAD(P)H dehydrogenase [quinone] 1 (NQO1), NQO1 (gene 1728)
Description: LTEA_HepaRG_NQO1: Life Technologies and Expression Analysis (LTEA) Assay for NAD(P)H dehydrogenase [quinone] 1 (NQO1) using HepaRG (AID 2283526). The settings on record: mRNA level, 48 h; actives raise or lower the signal. A digest of the protocol: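 Differentiated HepaRG cells, plated 48 h and then switched to serum-free induction medium, were exposed in duplicate for 48 h to 8-point half-log concentrations up to 100 uM in 0.5% DMSO. mRNA measured by qRT-PCR, normalized to ACTB, GAPDH, POLR2A; bidirectional fit versus DMSO.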

Read-out in assay [3]: succinate dehydrogenase complex iron sulfur subunit B (SDHB), SDHB (gene 6390)
Nature of the assay: LTEA_HepaRG_SDHB: Life Technologies and Expression Analysis (LTEA) Assay for succinate dehydrogenase complex iron sulfur subunit B (SDHB) using HepaRG (AID 2283528). The settings on record: mRNA level, 48 h; actives raise or lower the signal. A digest of the protocol: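 A human HepaRG culture in serum-free induction medium received test chemicals for 48 h over an eight-point range capped at 100 uM. SDHB expression change was quantified by qRT-PCR.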

Read-out in assay [4]: Signal transducer and activator of transcription 3 (Homo sapiens) (UniProt P40763)
Description: LTEA_HepaRG_STAT3: Life Technologies and Expression Analysis (LTEA) Assay for Signal transducer and activator of transcription (STAT3) using HepaRG (AID 2283529). Conditions: mRNA level, 48 h; actives raise or lower the signal. An outline of the steps:
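Differentiated HepaRG cells, serum-free induction medium, dosed 48 h in duplicate, 8 half-log concentrations from 100 uM in 0.5% DMSO. STAT3 mRNA by qRT-PCR, normalised to ACTB, GAPDH, POLR2A; bidirectional fit versus DMSO.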

Read-out in assay [5]: sulfotransferase 2A1 (SULT2A1), SULT2A1 (gene 6822)
Description: LTEA_HepaRG_SULT2A1: Life Technologies and Expression Analysis (LTEA) Assay for sulfotransferase 2A1 (SULT2A1) using HepaRG (AID 2283531). Conditions: mRNA level, 48 h; actives raise or lower the signal. A digest of the protocol: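 Cells were plated and cultured 48 h, switched to serum-free induction medium, then dosed in duplicate for 48 h (8 concentrations, max 100 uM). RNA was isolated and SULT2A1 expression measured by qRT-PCR; gain or loss of signal fitted relative to DMSO.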

Read-out in assay [6]: Transforming Growth Factor (TGFA), TGFA (gene 7039)
Nature of the assay: LTEA_HepaRG_TGFA: Life Technologies and Expression Analysis (LTEA) Assay for Transforming Growth Factor (TGFA) using HepaRG (AID 2283532). The settings on record: mRNA level, 48 h; actives raise or lower the signal. A digest of the protocol: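 Differentiated HepaRG cells exposed 48 hours in serum-free induction medium, 0.5% DMSO vehicle, 8-point half-log series from 100 uM, in duplicate. TGFA mRNA by TaqMan qRT-PCR, normalised to ACTB, GAPDH, POLR2A; bidirectional fit versus DMSO.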

Read-out in assay [7]: Transforming Growth Factor (TGFB1), TGFB1 (gene 7040)
Nature of the assay: LTEA_HepaRG_TGFB1: Life Technologies and Expression Analysis (LTEA) Assay for Transforming Growth Factor (TGFB1) Transporter using HepaRG (AID 2283533). The settings on record: mRNA level, 48 h; actives raise or lower the signal. A digest of the protocol: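 Expression change of TGFB1 in human HepaRG cells is measured after a 48 h chemical exposure, up to 100 uM in 0.5% DMSO vehicle. Curves are fitted in both directions relative to the DMSO baseline.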

Read-out in assay [8]: Tumor necrosis factor receptor 1 (TNFRSF1A), TNFRSF1A (gene 7132)
Description: LTEA_HepaRG_TNFRSF1A: Life Technologies and Expression Analysis (LTEA) Assay for Tumor necrosis factor receptor 1 (TNFRSF1A) using HepaRG (AID 2283535). The settings on record: mRNA level, 48 h; actives raise or lower the signal. A digest of the protocol:
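Expression of TNFRSF1A in human HepaRG liver cells was measured by qRT-PCR 48 h after chemical dosing (maximum 100 uM). Bidirectional curve fitting used 0.5% DMSO as baseline.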

Read-out in assay [9]: Thyroid Hormone Responsive (THRSP), THRSP (gene 7069)
Nature of the assay: LTEA_HepaRG_THRSP: Life Technologies and Expression Analysis (LTEA) Assay for Thyroid Hormone Responsive (THRSP) using HepaRG (AID 2283536). Conditions: mRNA level, 48 h; actives raise or lower the signal. A digest of the protocol:
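Differentiated HepaRG cells treated 48 h in serum-free induction medium with 8 half-log concentrations up to 100 uM (0.5% DMSO), duplicates. THRSP mRNA by TaqMan qRT-PCR normalised to ACTB, GAPDH, POLR2A; bidirectional fit versus DMSO.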

Read-out in assay [10]: UDP glucuronosyltransferase (UGT1A1), UGT1A1 (gene 54658)
Nature of the assay: LTEA_HepaRG_UGT1A1: Life Technologies and Expression Analysis (LTEA) Assay for UDP glucuronosyltransferase (UGT1A1) using HepaRG (AID 2283538). The settings on record: mRNA level, 48 h; actives raise or lower the signal. An outline of the steps: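 Differentiated human HepaRG cells in serum-free induction medium were exposed in duplicate for 48 h to eight half-log concentrations up to 100 uM in 0.5% DMSO. UGT1A1 mRNA was quantified by TaqMan qRT-PCR, normalized to ACTB, GAPDH and POLR2A, and fitted bidirectionally against DMSO.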

Read-out in assay [11]: UDP glucuronosyltransferase (UGT1A6), UGT1A6 (gene 54578)
Description: LTEA_HepaRG_UGT1A6: Life Technologies and Expression Analysis (LTEA) Assay for UDP glucuronosyltransferase (UGT1A6) using HepaRG (AID 2283539). The settings on record: mRNA level, 48 h; actives raise or lower the signal. An outline of the steps: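 Endpoint is UGT1A6 transcript induction or loss in a human liver cell line, quantified by TaqMan qRT-PCR 48 h after dosing. Concentrations ran from 100 uM downward in half-log steps in 0.5% DMSO; activity was fitted in both directions versus vehicle.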

Read-out in assay [12]: X-box binding protein 1 (XBP1), XBP1 (gene 7494)
Description: LTEA_HepaRG_XBP1: Life Technologies and Expression Analysis (LTEA) Assay for X-box binding protein 1 (XBP1) using HepaRG (AID 2283540). The settings on record: mRNA level, 48 h; actives raise or lower the signal. An outline of the steps:
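Human HepaRG monolayers receive test chemical for 48 h across an eight-point half-log series starting at 100 uM. XBP1 mRNA gain or loss is scored against DMSO by qRT-PCR.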

The nature of assay [13]: LTEA_HepaRG_LDH_cytotoxicity: Cytotoxicity Assessment in the Life Technologies and Expression Analysis (LTEA) Assay (AID 2283563; active = hit-call score of the fitted dose curve at least 0.9, where 1 is the maximum). A digest of the protocol:
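Human HepaRG hepatic cells are treated with test chemicals for 48 h at up to 100 uM in 0.5% DMSO. Cytotoxicity is scored from medium LDH against the vehicle control.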

Read-out in assay [14]: Cellular tumor antigen p53 (Homo sapiens) (UniProt P04637)
Description: LTEA_HepaRG_TP53: Life Technologies and Expression Analysis (LTEA) Assay for Tumor Protein P53 (TP53) using HepaRG (AID 2283537). The settings on record: mRNA level, 48 h; actives raise or lower the signal. An outline of the steps: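 Gain or loss of TP53 mRNA signal is scored relative to 0.5% DMSO after 48 h chemical treatment of HepaRG liver cells, tested in duplicate at eight half-log concentrations up to 100 uM.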

For assay [15], the target named is Cellular tumor antigen p53 (Homo sapiens) (UniProt P04637). Description: TOX21_p53_BLA_p2_ratio: Tox21 HCT-116 p53 Agonism Beta-lactamase Assay, Ratio, Phase 2 (AID 2283592; active = hit-call score of the fitted dose curve at least 0.9, where 1 is the maximum). An outline of the steps:
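An inducible beta-lactamase reporter in HCT116 cells signals p53 pathway activation. After 16 h chemical exposure at 37C, cells load CCF4-AM substrate for 2 h at room temperature; activity is the cleaved/uncleaved emission ratio relative to DMSO.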

Assay [16] is described as follows: ATG_XTT_Cytotoxicity: Cytotoxicity Assessment in the Attagene TRANS-FACTORIAL HepG2 Assay (AID 2283584; active = hit-call score of the fitted dose curve at least 0.9, where 1 is the maximum). An outline of the steps: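 Transfect HepG2 with GAL4-UAS reporter units, dose compound, incubate 24 h, then measure viable cell number by XTT. Fit concentration response against DMSO baseline.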
A short description of assay [17]: TOX21_p53_BLA_p2_viability: Viability Assessment in the Tox21 HCT-116 p53 Agonism Beta-lactamase Assay, Phase 2 (AID 2283591; active = hit-call score of the fitted dose curve at least 0.9, where 1 is the maximum;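 note: compound exposure lasted 16 h at 37 °C; actives lower the ATP signal meaning cytotoxicity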). A digest of the protocol: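 HCT116 p53-bla cells, 4000/well, dosed after 5 h plating (217-fold dilution of DMSO stocks) and incubated 16 h at 37C. Viability taken as cellular ATP by CellTiter-Glo luminescence after 30 min RT; signal loss marks cytotoxicity.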

Assay [18] is described as follows: TOX21_p53_BLA_p3_viability: Viability Assessment in the Tox21 HCT-116 p53 Agonism Beta-lactamase Assay, Phase 3 (AID 2283593; active = hit-call score of the fitted dose curve at least 0.9, where 1 is the maximum;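 note: cells exposed to compound for 16 h before reading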). An outline of the steps: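 HCT116 cells, 4000/well, dosed 5 h after plating by pin transfer (217-fold dilution from DMSO stock) and incubated 16 h at 37C, 5% CO2. Viability read as ATP luminescence with CellTiter-Glo after 30 min at room temperature.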

This is an account of results in PubChem BioAssay (EPA / NIEHS).

Results filed as inconclusive are left out. Calls of active or inactive are those of the source. Rule for the calls, unless noted: active = hit-call score of the fitted dose curve at least 0.9, where 1 is the maximum; inactive = score below 0.9.

Cellular tumor antigen p53 (Homo sapiens), sequence (P04637 whole entry, looked up): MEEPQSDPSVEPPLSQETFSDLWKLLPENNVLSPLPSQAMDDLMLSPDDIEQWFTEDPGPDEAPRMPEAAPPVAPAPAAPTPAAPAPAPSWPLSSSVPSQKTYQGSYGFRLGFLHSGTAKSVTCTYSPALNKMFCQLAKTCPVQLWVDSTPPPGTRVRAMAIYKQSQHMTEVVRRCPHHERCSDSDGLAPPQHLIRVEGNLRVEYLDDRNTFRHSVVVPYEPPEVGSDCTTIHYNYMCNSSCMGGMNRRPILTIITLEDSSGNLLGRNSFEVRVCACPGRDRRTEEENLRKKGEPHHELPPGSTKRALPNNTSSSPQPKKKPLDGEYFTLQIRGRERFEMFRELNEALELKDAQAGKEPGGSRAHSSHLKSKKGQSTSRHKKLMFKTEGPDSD
Signal transducer and activator of transcription 3 (Homo sapiens), sequence (P40763 whole entry, looked up): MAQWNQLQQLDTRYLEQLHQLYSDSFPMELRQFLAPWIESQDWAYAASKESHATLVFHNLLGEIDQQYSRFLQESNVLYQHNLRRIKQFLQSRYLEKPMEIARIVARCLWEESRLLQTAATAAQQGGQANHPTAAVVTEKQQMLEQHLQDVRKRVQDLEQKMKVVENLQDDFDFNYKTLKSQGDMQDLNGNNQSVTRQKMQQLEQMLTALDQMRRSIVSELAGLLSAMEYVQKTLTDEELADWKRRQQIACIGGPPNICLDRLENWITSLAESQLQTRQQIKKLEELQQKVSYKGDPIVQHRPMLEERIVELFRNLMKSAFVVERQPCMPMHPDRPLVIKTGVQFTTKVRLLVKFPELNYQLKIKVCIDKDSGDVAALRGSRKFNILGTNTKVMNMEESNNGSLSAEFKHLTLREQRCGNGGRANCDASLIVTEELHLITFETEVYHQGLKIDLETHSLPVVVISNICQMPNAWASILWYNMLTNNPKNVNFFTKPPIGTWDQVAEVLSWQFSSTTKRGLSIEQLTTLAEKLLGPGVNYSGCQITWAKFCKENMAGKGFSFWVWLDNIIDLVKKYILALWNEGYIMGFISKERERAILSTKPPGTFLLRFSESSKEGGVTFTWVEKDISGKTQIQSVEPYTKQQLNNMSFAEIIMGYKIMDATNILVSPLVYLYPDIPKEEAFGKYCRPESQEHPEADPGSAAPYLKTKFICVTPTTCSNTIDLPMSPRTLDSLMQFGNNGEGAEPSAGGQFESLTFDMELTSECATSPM

Regarding `CC(Cl)(Cl)C(=O)O`, the compound was called inactive in assay [1], in assay [2], in assay [3], in assay [4], in assay [5] and in assay [6]. Also, the call in assay [7], in [8], in [9], in assay [10], in assay [11] and in assay [12] was inactive. In [13], the call was inactive.

Turning to `ClC(Cl)(Cl)c1ccccc1`, the compound was classed as inactive in [1], in [2], in assay [3], in assay [4], in assay [5] and in assay [6]. In addition, the outcome in assay [7], in assay [8], in [9], in assay [14], in [10] and in [11] was inactive. Moreover, the outcome in assay [12] and in [13] was inactive.

With `CC(Cc1ccc(OCC(=O)O)cc1)NCC(O)c1csc(C(F)(F)F)n1` (stereo not drawn), the outcome in assay [1], in assay [2], in assay [3], in assay [4], in [5] and in [6] was inactive. Also, the compound was called inactive in [7], in [8], in assay [9], in assay [14], in assay [10] and in assay [11]. Besides, the compound was called inactive in [12], in [13] and in assay [15].

For `Nc1ccc(Cl)cc1`, the outcome in assay [1], in [2], in [3], in assay [4], in assay [5] and in assay [6] was inactive. Also, the compound was called inactive in [7], in assay [8], in assay [9], in assay [14], in assay [11] and in assay [12]. Further, the compound was classed as inactive in [13], in [16], in [17], in assay [15] and in assay [18]. The AC50 in assay [10] is 36.5 µM (active).

Take `OCC1CO1` (stereo not drawn): the outcome in assay [1], in [2], in assay [3], in assay [4], in assay [5] and in assay [6] was inactive. The call in [7], in assay [8], in assay [9], in assay [14], in assay [10] and in [11] was inactive. Also, the compound was classed as inactive in assay [12], in [13], in assay [16], in assay [15] and in [18].

`CCOc1ccc(C(C)(C)COCc2cccc(Oc3ccccc3)c2)cc1`: the compound was called inactive in assay [1], in [2], in assay [3], in assay [4], in [5] and in [6]. Also, the compound was called inactive in assay [7], in [8], in assay [9], in assay [14], in [12] and in assay [13]. For the same compound, the compound was called inactive in [16], in [17] and in assay [18]. Besides, the concentration at half-maximal activity (AC50) in [10] is 10.2 µM (active).

As a reminder, the AC50 is the concentration at which the activity in the assay is half-maximal.
